Where a name gives a salt, the structure may show the parent alone.
The compounds below were run on Saccharomyces cerevisiae (assay: fraction of cells in G1 phase (DNA content, flow cytometry); higher = more cells with unreplicated DNA (G1 delay)). Settings: temperature: 30 C; YPD; JTY2953 pdr5 snq2 (sensitized); drug added to: cultures diluted from stationary phase; 6-7 h.
Method in brief: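 S. cerevisiae in YPD at 30°C was dosed with library drugs, using a final 20 µg/ml for sensitized JTY2953 diluted 1∶200 from overnight and fixed at 6–7 h, or dosing dividing JTY2953 (fixed at 6 h) and BY4741 (fixed at 4.33 h). Ethanol-fixed, SYTOX Green-stained cells were read by flow cytometry (10,000 events). The G1 fraction is taken as the Dean-Jett-Fox G1 peak area divided by the G1 and G2/M areas combined.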
CC(C)(O/N=C(\C(=O)N[C@@H]1C(=O)N2C(C(=O)[O-])=C(C[n+]3ccccc3)CS[C@H]12)c1csc(N)n1)C(=O)O [Ceftazidime] (36.5909 µM) was tested, and the “fraction of cells in G1 phase” value was 0.486. For COc1cc(-c2ccc(=O)[nH]n2)ccc1OC(F)F [Zardaverine] (74.5651 µM), the “fraction of cells in G1 phase” value was 0.566. For O=C(c1ccc(F)cc1)C1CCN(CCn2c(=O)[nH]c3ccccc3c2=O)CC1 [Ketanserin tartrate] (50.5769 µM), the “fraction of cells in G1 phase” value was 0.475. In the case of Cc1[nH]c(=O)c(C#N)cc1-c1ccncc1 [Milrinone] (94.6857 µM), the “fraction of cells in G1 phase” value is reported as 0.482. CC(=O)Oc1ccccc1C(=O)O [Acetylsalicylic acid] (111.011 µM) was tested, and the “fraction of cells in G1 phase” value was 0.49. For C[C@]12CC[C@@H]3c4ccc(O)cc4CC[C@H]3[C@@H]1CCC2=O [Estrone] (73.9714 µM), the “fraction of cells in G1 phase” value was 0.508. C=C1CC[C@H](O)C/C1=C/C=C1\CCC[C@]2(C)[C@@H]([C@H](C)CCCC(C)(C)O)CC[C@@H]12 [Calcifediol] (49.9188 µM) was tested, and the “fraction of cells in G1 phase” value was 0.545. With O=C(O)c1cn(-c2ccc(F)cc2)c2cc(N3CCNCC3)c(F)cc2c1=O [Sarafloxacin HCl] (51.8977 µM) the “fraction of cells in G1 phase” value was 0.444. In the case of O=c1[nH]cnc2c1ncn2[C@H]1CC[C@@H](CO)O1 [Didanosine] (84.6625 µM), the “fraction of cells in G1 phase” value is reported as 0.514. CC[C@@H]1C(=O)OC[C@@H]1Cc1cncn1C [Pilocarpine HCl] (96.0327 µM) was tested, and the “fraction of cells in G1 phase” value was 0.526. For CCN(CC)CCCC(C)Nc1c2ccc(Cl)cc2nc2ccc(OC)cc12 (stereo not drawn) [Quinacrine 2HCl dihydrate] (50.004 µM), the “fraction of cells in G1 phase” value was 0.529. With COC(=O)N[C@H](C(=O)N[C@@H](Cc1ccccc1)[C@@H](O)CN(Cc1ccc(-c2ccccn2)cc1)NC(=O)[C@@H](NC(=O)OC)C(C)(C)C)C(C)(C)C [Atazanavir] (28.3739 µM) the “fraction of cells in G1 phase” value was 0.525. CC(=O)[C@H]1CC[C@H]2[C@@H]3CC=C4C[C@@H](O)CC[C@]4(C)[C@H]3CC[C@]12C [Pregnenolone] (63.1936 µM) was tested, and the “fraction of cells in G1 phase” value was 0.586. For Nc1cc(-c2ccncc2)c[nH]c1=O [Amrinone] (106.838 µM), the “fraction of cells in G1 phase” value was 0.474. Cc1c(Cl)cccc1Nc1ccccc1C(=O)O [Tolfenamic acid] (76.4204 µM) was tested, and the “fraction of cells in G1 phase” value was 0.53. In the case of O=C(C1CCCCC1)N1CC(=O)N2CCc3ccccc3C2C1 (stereo not drawn) [Praziquantel] (64.0173 µM), the “fraction of cells in G1 phase” value is reported as 0.441. In the case of CCOc1ccccc1OCCN[C@H](C)Cc1ccc(OC)c(S(N)(=O)=O)c1 [Tamsulosin HCl] (48.9571 µM), the “fraction of cells in G1 phase” value is reported as 0.507. In the case of CC[N+](CC)(CC)CCOc1cccc(OCC[N+](CC)(CC)CC)c1OCC[N+](CC)(CC)CC [Gallamine triethiodide] (39.1519 µM), the “fraction of cells in G1 phase” value is reported as 0.516. In the case of CC1=Nc2ccc(Cl)cc2S(=O)(=O)N1 [Diazoxide] (86.7024 µM), the “fraction of cells in G1 phase” value is reported as 0.516. NC(N)=Nc1nc(CSCC/C(N)=N/S(N)(=O)=O)cs1 [Famotidine] (59.2687 µM) was tested, and the “fraction of cells in G1 phase” value was 0.499. COc1ccccc1OCC(O)CN1CCN(CC(=O)Nc2c(C)cccc2C)CC1 (stereo not drawn) [Ranolazine 2HCl] (46.7783 µM) was tested, and the “fraction of cells in G1 phase” value was 0.445. In the case of CCN(CC)CCNC(=O)c1cc(Cl)c(N)cc1OC [Metoclopramide HCl] (66.7104 µM), the “fraction of cells in G1 phase” value is reported as 0.493. Cc1cnc(NC(=O)C2=C(O)c3ccccc3S(=O)(=O)N2C)s1 [Meloxicam] (56.9143 µM) was tested, and the “fraction of cells in G1 phase” value was 0.501. For CNCCC(Oc1ccccc1OC)c1ccccc1 (stereo not drawn) [Nisoxetine HCl] (73.7022 µM), the “fraction of cells in G1 phase” value was 0.511. For CC1=C(/C=C/C(C)=C/C=C/C(C)=C/C(=O)O)C(C)(C)CCC1 [Retinoic acid] (66.5679 µM), the “fraction of cells in G1 phase” value was 0.524. CO/N=C(\C(=O)N[C@@H]1C(=O)N2C(C(=O)[O-])=C(C[N+]3(C)CCCC3)CS[C@H]12)c1csc(N)n1 [Cefepime] (41.6174 µM) was tested, and the “fraction of cells in G1 phase” value was 0.504. For CCN(CC)CCCC(C)Nc1ccnc2cc(Cl)ccc12 (stereo not drawn) [Chloroquine phosphate] (62.5232 µM), the “fraction of cells in G1 phase” value was 0.469. For CC(C)(C#N)c1cc(Cn2cncn2)cc(C(C)(C)C#N)c1 [Anastrozole] (68.1723 µM), the “fraction of cells in G1 phase” value was 0.518. With CCCCNc1cc(C(=O)O)cc(S(N)(=O)=O)c1Oc1ccccc1 [Bumetanide] (54.8812 µM) the “fraction of cells in G1 phase” value was 0.566. N/C(=N\C(=O)c1nc(Cl)c(N)nc1N)NCc1ccccc1 [Benzamil HCl] (56.1482 µM) was tested, and the “fraction of cells in G1 phase” value was 0.493. NNC(=O)c1ccncc1 [Isoniazid] (145.834 µM) was tested, and the “fraction of cells in G1 phase” value was 0.518. CN1CCC(=C2c3ccccc3C=Cc3ccccc32)CC1 [Cyproheptadine] (69.5874 µM) was tested, and the “fraction of cells in G1 phase” value was 0.426. With Cc1ccc(-c2ncc(Cl)cc2-c2ccc(S(C)(=O)=O)cc2)cn1 [Etoricoxib] (55.7337 µM) the “fraction of cells in G1 phase” value was 0.511. With Nc1nc2c(ncn2COC(CO)CO)c(=O)[nH]1 [Ganciclovir] (78.3591 µM) the “fraction of cells in G1 phase” value was 0.451. In the case of Cc1ccc(NC(=O)c2ccc(CN3CCN(C)CC3)cc2)cc1Nc1nccc(-c2cccnc2)n1 [Imatinib] (40.5173 µM), the “fraction of cells in G1 phase” value is reported as 0.52. For CC[C@]1(O)C[C@H]2CN(CCc3c([nH]c4ccccc34)[C@@](C(=O)OC)(c3cc4c(cc3OC)N(C=O)[C@H]3[C@@](O)(C(=O)OC)[C@H](OC(C)=O)[C@]5(CC)C=CCN6CC[C@]43[C@@H]65)C2)C1 [Vincristine sulfate] (24.243 µM), the “fraction of cells in G1 phase” value was 0.481. With C[C@@H](O)[C@H]1C(=O)N2C(C(=O)O)=C(S[C@@H]3CN[C@H](C(=O)N(C)C)C3)[C@H](C)[C@H]12 [Meropenem] (52.1553 µM) the “fraction of cells in G1 phase” value was 0.495. CN(CCOc1ccc(NS(C)(=O)=O)cc1)CCc1ccc(NS(C)(=O)=O)cc1 [Dofetilide] (45.2927 µM) was tested, and the “fraction of cells in G1 phase” value was 0.551.
